High-throughput results as filed in PubChem BioAssay.
PLC-gamma1 inh: blocks human PLC-gamma1 enzyme activity; purified PLC-gamma1, fluorogenic substrate, fluorescence; inhibition, % at 12.2 µM; actives 0.84% (n = 370,000); in the data active = inhibition above about 9.5%
PLCb3 inh: PLC-beta3 (human) inhibition, primary screen | Q01970 | Purified PLC-beta3, fluorogenic substrate, fluorescence | inhibition, % at 12.2 µM | actives 0.18% (n = 370,000);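 also: 0% = median of compound wells on plate and 100% = full blocker control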
CR mimetic SO: yeast age-related superoxide inhibition as caloric restriction mimetic | actives 0.18% (n = 330,000) | S. cerevisiae aged cells, superoxide DHE fluorescence; active compounds read low | superoxide response (% of plate mean), % at 10 µM;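 active = superoxide response under a set limit, about three screen SD below normal, cut at about 65% in these data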;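 also: yeast aged for seven days with compound at 30 °C before DHE staining; 100% = average MFI of all compound-treated wells on the plate with controls excluded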
HIF act: HIF pathway transcriptional activation | AID 1910 | U2OS HRE-luciferase reporter, luminescence; normalized: DMSO 0%, desferrioxamine 100% | activation, % at 7.5 µM (by protocol) | actives 0.32% (n = 300,000);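 active = mean activation of at least 10% of the iron chelator positive control signal, with at least half of replicates also reaching 10%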
AHR activator: activates the human aryl hydrocarbon receptor | P35869 | AHR-responsive luciferase reporter cells, luminescence | activation, % at 5 µM | actives 2.5% (n = 320,000) | AID 2796; in the data active = activation above about 47%;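 also: 0% = vehicle wells and 100% = reference agonist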
HGIII-sPLA2 inh: Inhibits HGIII-sPLA2 liposome hydrolysis, primary screen | actives 0.56% (n = 370,000) | inhibition, % at 12.2 µM | QFRET BODIPY PC-A2 liposome hydrolysis, fluorescence | Q9NZ20 | AID 743126;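 active = inhibition above mean plus 3 SD of compounds lying within the high and low control bounds, cut at about 19% in these data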;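 also: 0% = median of test compound wells and 100% = no enzyme DMSO wells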
PLCg1 ctr: counter-screen for PLC-beta3 inhibitors: inhibitors of human PLC-gamma1 | shares compounds with PLC-gamma1 inh | purified PLC-gamma1, fluorogenic substrate, fluorescence | inhibition, % at 12.3 µM | actives 3.1% (n = 3,300); in the data active = inhibition above about 9.5%
PLCbeta3 conf: confirmation of human PLC-beta3 inhibitors | shares compounds with PLC-gamma1 inh | purified PLC-beta3, fluorogenic substrate fluorescence | inhibition, % at 12.3 µM | actives 1% (n = 3,300)
* marks the source's active call; other numbers are inactive results; · = no result given. Sampled rows, rich in hits. Any-hit rate of the full collection: about 3.9%. Rule as the data show it, unless noted: active = inhibition above about 11%; inactive = the rest.

SMILES | PLC-gamma1 inh | PLCb3 inh | CR mimetic SO | HIF act | AHR activator | HGIII-sPLA2 inh | PLCg1 ctr | PLCbeta3 conf
Cc1ccc2c(CSc3nncn3C)cc(=O)oc2c1C | 10.9* | 4.5 | 95.9 | 0.0 | 1.7 | -8.2 | -9.2 | -0.7
O=C(c1ccc(NS(=O)(=O)c2ccc3[nH]c(=O)[nH]c3c2)cc1)N1CCN(c2ccccc2O)CC1 | 0.7 | -1.8 | 116.5 | -0.1 | 0.4 | -19.5 | · | ·
Fc1ccc(NC(=S)Nc2cccnc2)cc1Cl | 1.9 | -5.5 | 102.5 | -0.3 | 19.0 | 0.5 | · | ·
c1coc(CN2CN=C(Nc3nc4ccccc4s3)NC2)c1 | 9.7* | 2.7 | 97.2 | 1.9 | 20.0 | -2.9 | 1.1 | 2.7
COc1ccc(N=C2SC(CC(=O)Nc3ccccc3)C(=O)N2Cc2ccco2)cc1 (stereo not given) | 7.6 | 10.7* | 97.3 | -1.9 | 0.5 | -36.4 | 1.4 | 1.6
Cc1ccc(-c2cc(-c3ccccc3)nc(Cl)n2)cc1 | 0.9 | -1.1 | 96.7 | 0.5 | 46.8 | 1.8 | · | ·
CCCCn1c(-c2csc3c2CCCC3)n[nH]c1=S | 14.8* | -3.5 | 92.2 | 0.1 | 25.6 | 18.9 | -2.5 | -3.7
COc1ccc([C@H]2CC(=O)C=C(/C=C/c3ccccc3)C2)cc1OC | 10.7* | 15.8* | 85.8 | · | 4.1 | -8.9 | -3.1 | -3.1
CCCCCOC(=O)CCN1C(=O)/C(=C2\SC(=S)N(CCC(=O)OCCCCC)C2=O)SC1=S | 2.0 | -4.5 | 122.2 | -0.9 | -3.8 | 5.8 | · | ·
Cc1nc2cc[nH]n2c(=O)c1CCc1ccccc1 | -3.9 | -10.0 | · | · | · | 5.1 | · | ·
CCc1ccc(OC)c(S(=O)(=O)Nc2ccc(Cc3ccncc3)cc2)c1 | 14.1* | -4.4 | 112.6 | -0.2 | 3.1 | -33.9 | -1.2 | -0.2
CCOc1c(Cl)cc(CNCC(O)c2ccccc2)cc1OC (stereo not given) | 10.6* | 2.1 | 89.5 | -0.3 | 3.4 | -10.1 | 2.4 | 5.3
CCOCCCNC(=O)C1CCN(S(=O)(=O)c2cc3c(cc2Br)CCN3C(=O)CC)CC1 | -1.4 | 2.8 | · | · | · | 0.1 | · | ·
CC1CCN(C(=O)CN2C(=O)NC(c3ccccc3)(c3ccccc3)C2=O)CC1 | 12.9* | 2.1 | 90.9 | · | 0.3 | 1.9 | -6.3 | -1.1
CN(C)CCCNc1nc(N)c([N+](=O)[O-])c(NCc2ccccc2)n1 | 9.7* | -0.8 | 96.5 | -11.4 | · | -5.9 | -1.4 | 1.1
Cc1nc(C(=O)Nc2ccccc2)sc1C(=O)Nc1ccccc1 | 1.2 | -3.2 | 112.9 | 3.4 | 1.7 | -12.6 | · | ·
O=C(CC1SC(=Nc2ccccc2)N(CCc2c[nH]c3ccccc23)C1=O)Nc1ccccc1F (stereo not given) | 9.4 | 13.4* | 104.1 | -0.1 | 12.0 | -70.4 | 4.4 | 6.9
CCCC(C)C(=O)NC1CCCCN(Cc2ccc(C)cc2)C1=O (stereo not given) | -2.8 | 1.1 | · | · | · | 12.2 | · | ·
COc1cc2c(c(O)c1OC)C(=O)C(OC)CCC2 (stereo not given) | 4.4 | 11.6* | 92.7 | 0.1 | -0.9 | 2.4 | -2.9 | 0.3
COc1ccc(NC(=O)Cn2c(C(C)C)nc(C)cc2=O)cc1Cl | 10.3* | 3.4 | 99.8 | -0.4 | 3.5 | 12.7 | -7.7 | -3.9
CCOC(=O)N1CCN(S(=O)(=O)N2CCCC(C(=O)NCCc3ccc(OCC)c(OCC)c3)C2)CC1 (stereo not given) | 11.6* | 2.0 | 101.0 | -0.8 | 0.4 | 2.2 | -4.3 | -5.5
COc1ccc2nc(-c3ccccc3)[nH]c(=O)c2c1 | 2.0 | 1.3 | · | · | · | 4.3 | · | ·
